Data as given in PubChem BioAssay (NCI).
The panel holds about 83,000 compounds, 20% with a hit somewhere; the sample as a whole holds those more often.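 Compound tested at a single concentration for 48 hours in 96-well plates; a percent growth value below 10 was scored as active.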 Values without a mark were called inactive. Activity calls are given as the source filed them.

Tested on: DU-145 prostate
Assay: NCI-60 one-dose screen, 48 h (100 = growth as untreated, 0 = no growth, -100 = all killed)
Conditions: 10 µM unless noted

| SMILES | growth |
| --- | --- |
| CC1(C)CC[C@]2(C(=O)O)CC[C@]3(C)C(=CCC4[C@@]5(C)C[C@@H](O)[C@@H]6OC(c7ccccc7O)OC[C@@]6(C)C5CC[C@]43C)C2C1 (stereo partly drawn) | 44.1% |
| CN(c1ccc(Br)cc1)S(=O)(=O)c1ccc(-c2cnc(C3CC3)o2)cc1 | 26.2% |
| CN1CCN(c2nc(-c3csc(-c4ccncc4)n3)cc3ccccc23)CC1 | 65.3% |
| O=C(O)c1ccc(-n2cc(CNc3ccc(F)cc3)c(-c3ccc(C(F)(F)F)cc3)n2)cc1 | 98.2% |
| CSc1nccc(-c2c(-c3ccc(F)c(OCc4ccc(F)cc4)c3)nc3sccn23)n1 | 88.5% |
| O=C(COc1ccc(C2SCC(=O)N2c2ccccc2)cc1)c1ccccc1 (stereo not drawn) | 102% |
| O=C(O)CNS(=O)(=O)c1ccc(Oc2ccc(S(=O)(=O)NCC(=O)O)cc2)cc1 | 105% |
| Cn1nc(Nc2ccccc2)c(C(=O)NN)c1N | 106% |
| COc1cc(/C=N/n2cnc3oc(-c4ccccc4)cc3c2=N)cc(CN2CCN(C)CC2)c1O | 110% |
| CC(C)SC1=NC(=C(C(=N1)NC2=ClC=CC=C2)C#N)C3=CC=CC=C3 | 81.2% |
| NS(=O)(=O)c1ccc(Nc2nc(N/N=C/c3ccc(F)cc3)nc(Nc3ccccc3)n2)cc1 | 31.1% |
| C#C[C@]1(O)CC[C@H]2[C@@H]3CC=C4c5sc(Nc6cccc(C)n6)nc5CC[C@]4(C)[C@H]3CC[C@@]21C | 43.6% |
| CNC(=O)c1cc(Oc2ccc3nc(NC(=O)c4cc(C)cc(C)c4)sc3c2)ccn1 | 93.5% |
| C=C(C)[C@@H]1CC[C@]2(COS(C)(=O)=O)CC[C@]3(C)[C@H](CC[C@@H]4[C@@]5(C)CCCNC(C)(C)[C@@H]5CC[C@]43C)[C@@H]12 | 42.1% |
| CC(C)=CCc1c2c(c(O)c3c1O[C@]14C(=C[C@@H]5C[C@H]1C(C)(C)O[C@@]4(C/C=C(/C)C(=O)O)C5=O)C3=O)CC(O)C(C)(C)O2 (stereo partly drawn) | -78.2% (active) |
| O=C(Cn1cc(CN2C(=O)c3ccc([N+](=O)[O-])cc3C2=O)nn1)Nc1ccccc1Br | 113% |
| COc1cc(-c2nc(SCc3ccc(C)cc3)[nH]c(=O)c2C#N)ccc1OCc1ccccc1 | 106% |
| CC(C)N=C(N/C(N)=N/c1nc2ccccc2s1)NC(C)C | 85.6% |
| O=C(Nc1cc(Cl)cc(Cl)c1)Nc1ccc2oc(=O)ccc2c1 | 17% |

| SMILES | growth |
| --- | --- |
| CS(=O)(=O)c1nccc(-c2c(-c3ccc(F)c(OCc4ccccc4)c3)nc3sccn23)n1 | -64% (active) |
| COc1ccc(C2C(C#N)=C(N)Oc3c2sc2ccc(C)cc32)cc1 (stereo not drawn) | 36.3% |
| C#C[C@]1(O)CC[C@H]2[C@@H]3CC=C4c5sc(-c6ccccn6)nc5CC[C@]4(C)[C@H]3CC[C@@]21C | 90.2% |
| COc1ccc(OC)c([C@H]2c3[nH]c4ccccc4c3C[C@H]3C(=O)N(CCCCCCC(=O)NO)CC(=O)N23)c1 | 90.1% |
| Cc1cnc2nc(NN)[nH]n12 | 109% |
| COc1ccc(-c2nc3cc(Cl)c(Cl)cc3n2CC(=O)N=Nc2c(O)[nH]c3ccc(Br)cc23)cc1 | -48.4% (active) |
| O=C(NCCCCCCNC(=O)c1c2c(nc3ccccc13)-c1cccnc1SC2)c1c2c(nc3ccccc13)-c1cccnc1SC2 | 104% |
| COc1ccc(-c2ccc3c4c(cccc24)C(=O)N(N2C(=O)c4cccc5cccc(c45)C2=O)C3=O)cc1 | 112% |
| COc1ccc(-c2nc3cc(Cl)c(Cl)cc3n2CC(=O)N=Nc2c(O)[nH]c3ccc(Cl)cc23)cc1 | -10.9% (active) |
| CCOC(=O)c1c(NCC(=O)Nc2ccc(Br)cc2)sc2c1CCCC2 | 66.7% |
| CN1C(=O)/C(=C/C=C/c2ccco2)SC1=S | 101% |
| COc1ccc(-c2nnc(SCc3ccc(O)c4ncccc34)o2)cc1 | 32.7% |
| C#CCOc1ccc(/C=N/Nc2nc(-c3cc4cc(Br)cc(Br)c4oc3=O)cs2)cc1 | 96.1% |
| CS(=O)c1nccc(-c2c(-c3ccc(F)c(OCCc4ccc(F)cc4)c3)nc3sccn23)n1 (stereo not drawn) | 1.03% (active) |
| O=C1[C@@H]2Cc3c([nH]c4ccccc34)[C@H](c3c(Cl)cccc3Cl)N2C(=O)CN1C1CCN(Cc2c(F)cccc2F)CC1 | 58.8% |
| NNC(=O)c1sc2nc(-c3cnccn3)cc(-c3cccs3)c2c1N | 104% |
| Cn1cc(-c2nnc(N)nc2-c2cn(C)c3ccc(F)cc23)c2cc(F)ccc21 | 95.6% |
| COc1ccccc1/C=C/C=N/NC1=NC2C(S1)N(C)C(=O)N2c1ccccc1 (stereo not drawn) | 8.54% (active) |
| C[C@H]1[C@H](C)CC[C@]2(COC(=O)c3cccnc3)CC[C@]3(C)C(=CC[C@@H]4[C@@]5(C)CCCNC(C)(C)[C@@H]5CC[C@]43C)[C@H]12 | 84.4% |
